This is one part of a sample in which hits are shown more often than they occur.
DUX4 txn inh = DUX4-mediated transcription inhibition; 37,000 tested, 0.8% active; 293T-iDUX4 ZSCAN4-Gaussia luciferase reporter, 24 h; active compounds read low; AID 1224904; activity change, negative = inhibition, % (no concentration beside the values);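 active means mean inhibition of at least 10% in the main channel, exceeding the control channel by a set limit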;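 further: 0% = median of neutral control wells and -100% = median of positive control wells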
* marks the source's active call; other numbers are inactive results; ! = not active in a repeat.

SMILES	DUX4 txn inh
COCC#Cc1ccc([C@@H]2[C@H](CO)N3C(=O)CN(C(=O)Nc4ccccc4F)C[C@@H]23)cc1	-4
COCC(=O)Nc1ccc2c(c1)C(=O)N(C)[C@H]1CC[C@H](CC(=O)NCc3ccc(OC)cc3)O[C@H]1CO2	2
CN(C)C(=O)c1cccc(-c2ccc(C3[C@@H]4CN(Cc5ccccc5F)C[C@H]3N4)cc2)c1 (stereo partly drawn)	-18*!
Cc1ccc(-c2ccc(C3[C@@H]4CN(Cc5cccnc5)C[C@H]3N4)cc2)cc1 (stereo partly drawn)	-22*!
COc1ccc2c3c(n(C)c2c1)[C@@H](CO)N(Cc1nccs1)CC31CN(C(C)=O)C1	18
O=C(C[C@@H]1C[C@@H]2c3cc(NC(=O)Cc4ccncc4)ccc3O[C@@H]2[C@@H](CO)O1)NCC1CC1	13
CN1CCN(C(=O)C[C@H]2C[C@@H]3c4cc(NC(=O)Cc5ccncc5)ccc4O[C@@H]3[C@@H](CO)O2)CC1	2
C[C@H]1CN([C@@H](C)CO)C(=O)c2c(c3ccccc3n2C)-c2ccccc2CO[C@@H]1CN(C)Cc1cccc(O)c1	-45*
C[C@@H]1CN([C@@H](C)CO)C(=O)c2c(c3ccccc3n2C)-c2ccccc2CO[C@@H]1CN(C)C(=O)Nc1cccc(Cl)c1Cl	-35*
O=C(N[C@@H]1C=C[C@H](CC(=O)N2CCc3ccccc3C2)O[C@H]1CO)C1CCC1	7
CC(C)CC#Cc1ccc([C@@H]2[C@@H](CO)N3C(=O)CN(C(=O)c4cccc(F)c4)C[C@H]23)cc1	0
CN1[C@@H]2c3ccc(-c4ccncc4)c(=O)n3C[C@H]1[C@H](CO)[C@H]2C(=O)N1CCC(Cc2ccccc2)CC1	0
O=C(c1ccc(F)cc1)N1CC[C@@H]2[C@H](CO)Nc3ccc(C#Cc4ccccc4F)cc3[C@@H]21	-30*
O=C(Nc1cccc(F)c1)N1CCCCN2[C@H](C1)[C@@H](c1ccc(-c3ccncc3)cc1)[C@@H]2CO	7
CN1CCCCN2[C@H](C1)[C@@H](c1ccc(C#Cc3ccccc3F)cc1)[C@@H]2CO	-10
CC(C)(O)C#Cc1ccc([C@H]2[C@@H](CO)N3CCCCN(Cc4ccccc4F)C[C@@H]23)cc1	19
CN(C)C(=O)c1ccc(-c2ccc(C3[C@@H]4CN(Cc5nccs5)C[C@H]3N4)cc2)cc1 (stereo partly drawn)	-1
O=C(C[C@@H]1CC[C@H]2[C@@H](COC[C@H](O)CN2CC2CCCCC2)O1)NCc1ccc(Cl)cc1	-7
COc1ccc(C(=O)N2C[C@@H]3[C@H](c4ccccc42)[C@H](CO)N3C(=O)Cc2ccccn2)cc1	-4
C[C@H]1CN([C@@H](C)CO)C(=O)c2c(c3ccccc3n2C)-c2ccccc2CO[C@H]1CN(C)Cc1ccc(O)cc1	5
CCCNC(=O)N1C[C@@H]2N[C@H](C1)C2c1ccc(-c2cccnc2)cc1 (stereo partly drawn)	-1
COc1ccc(NC(=O)Nc2ccc3c(c2)[C@H]2C[C@@H](CC(=O)NCCc4ccccc4)O[C@@H](CO)[C@H]2O3)cc1	-1
O=C(NC1CCCC1)N1CC2(C1)[C@@H](c1ccccc1)[C@@H](CO)N2CC1CC1	13
Cc1ccccc1S(=O)(=O)N1CC[C@@H]2[C@@H](CO)N(C)c3ccc(Br)cc3[C@@H]21	-23*
COCC(=O)N1CC[C@@H]2[C@H]1c1cc(-c3ccc(C#N)cc3)ccc1N[C@@H]2CO	-34*
SMILES	DUX4 txn inh
O=S(=O)(c1ccccc1F)N1C[C@@H]2N[C@H](C1)C2c1ccc(-c2cncnc2)cc1 (stereo partly drawn)	-14*
COc1ccccc1C#Cc1ccc2c(c1)[C@@H]1[C@@H](CCN1C(=O)c1ccc(F)cc1)[C@@H](CO)N2	0
CN1CCCCN2[C@H](CO)[C@H](c3ccc(C#Cc4ccccc4F)cc3)[C@@H]2C1	6
CCC(=O)N1CC[C@@H]2[C@@H](CO)Nc3ccc(-c4ccccc4)cc3[C@@H]21	14
C[C@@H]1CN([C@@H](C)CO)C(=O)CCCn2nncc2CO[C@H]1CN(C)Cc1ccc(C(=O)Nc2ccccc2N)cc1	-25*
COc1ccc(C#Cc2ccc([C@@H]3[C@@H](CO)N4CCCCN(C)C[C@H]34)cc2)cc1	-7
COc1ccc(C#Cc2ccc3c(c2)[C@@H]2[C@@H](CCN2S(=O)(=O)C2=NC(C)C=N2)[C@H](CO)N3C)cc1 (stereo partly drawn)	28
C[C@H](CO)N1C[C@H](C)[C@H](CN(C)CC2CCCCC2)OCCCC[C@H](C)Oc2ccc(NC(=O)C3CCCCC3)cc2C1=O	1
C/C=C/c1ccc([C@H]2[C@@H](CO)N(CCC(F)(F)F)C23CN(C(=O)COC)C3)cc1	3
COc1ccc2c3c([nH]c2c1)[C@@H](CO)N(Cc1ccccc1F)CC31CN(C)C1	-9
COCC(=O)N1CCC2(CC1)CN(Cc1ccccc1Cl)[C@H](CO)c1[nH]c3cc(OC)ccc3c12	0
CCC(=O)N1CCCCN2[C@H](C1)[C@@H](c1ccc(-c3cccc(C#N)c3)cc1)[C@@H]2CO	4
O=C(C1CCOCC1)N1C[C@@H]2N[C@H](C1)C2c1ccc(-c2cccc(F)c2)cc1 (stereo partly drawn)	-8

Screening results from PubChem.
